# In paper PMC12864922, “TDP-43 directly inhibits mRNA accumulation in neurites through modulation of mRNA stability”:
# In all, about 9,900 sequences were measured (“r (bound/input frequency ratio)”: median about 0.7, highest 2% from about 6.5 on). The sample as a whole holds a higher share of the highest values than the screen did.
# B1: ENSMUSG00000061578.87|Ksr2 (ssRNA)
# RNA: GGGAGUUCUACAGUCCGACGAUCGCUUCGAUAUCCGCAUGCUAGGGUUAAACUUGCAAACAUCUGAUUUUAGAGGUCCCAUUCCAAGAUGGAAGUCACCGGUUGCCGCUGAGCACACAAUUCUGAAGGACAGUAGGCAGUCCUGCAGGUCUUUUUUAGCACAGGGCCUCUCUGGGGACCAGUCCCUGGCCUUCACCCUUCUCCCAUUUUGUAAGAACACUGUUCUAACUCACCUCAUGCCCACGCUACCCUGGGCAACUGGAGAACACCAUAGCGUUUCAGCUGAUGUGACAUUUGGUGUGACCUCUUGCGGUCGCACUAGUGUGGAAUUCUCGGGUGUCAAGG
# B2: ENSMUSG00000058297.288|Spock2|113:118 (ssRNA)
# RNA: GGGAGUUCUACAGUCCGACGAUCGCUUCGAUAUCCGCAUGCUAAGAGAGAGAGAGAGAGAGAGAGAGAGAGAGAAAGAGAGAGAGAAUGAGAGAGAAUGAGAGAGAGAAUACCCGAGGGCCACCCUGAUGCCCAGGAAGAGUGAGGGCAGCCCCCACACACGUGGAAGAGGCUGGGCAGCUAGCUACUGGGGACCUUGUGCUGAGGCUUCCAGGACAAAGCCCCAGUCUGGCUCUCCCCCAGCCUCUCAGGGGCACUGGCUGGUCACAUCCACUGAGUAUUGAUCGGUUGGACUUUAGGGAAGCUCUUGCGGUCGCACUAGUGUGGAAUUCUCGGGUGUCAAGG
# B3: ENSMUSG00000058297.287|Spock2|119:124 (ssRNA)
# RNA: GGGAGUUCUACAGUCCGACGAUCGCUUCGAUAUCCGCAUGCUAAGAGAGAGAGAGAGAGAGAGAGAGAGAGAGAGAGAGAAAGAGAGAGAGAAUGAGAGAGAAUGAGAGAGAGAAUACCCGAGGGCCACCCUGAUGCCCAGGAAGAGUGAGGGCAGCCCCCACACACGUGGAAGAGGCUGGGCAGCUAGCUACUGGGGACCUUGUGCUGAGGCUUCCAGGACAAAGCCCCAGUCUGGCUCUCCCCCAGCCUCUCAGGGGCACUGGCUGGUCACAUCCACUGAGUAUUGAUCGGUUGGACUUUACUCUUGCGGUCGCACUAGUGUGGAAUUCUCGGGUGUCAAGG
# B4: ENSMUSG00000058297.295|Spock2|71:76 (ssRNA)
# RNA: GGGAGUUCUACAGUCCGACGAUCGCUUCGAUAUCCGCAUGCUAAAUGAGAGAGAAUGAGAGAGAGAAUACCCGAGGGCCACCCUGAUGCCCAGGAAGAGUGAGGGCAGCCCCCACACACGUGGAAGAGGCUGGGCAGCUAGCUACUGGGGACCUUGUGCUGAGGCUUCCAGGACAAAGCCCCAGUCUGGCUCUCCCCCAGCCUCUCAGGGGCACUGGCUGGUCACAUCCACUGAGUAUUGAUCGGUUGGACUUUAGGGAAGAGCCUCCUCCUUCCCAUUCCUUUCUGCCACCCUGGAAUGGCCCUCUUGCGGUCGCACUAGUGUGGAAUUCUCGGGUGUCAAGG
# B5: ENSMUSG00000058297.298|Spock2|53:58 (ssRNA)
# RNA: GGGAGUUCUACAGUCCGACGAUCGCUUCGAUAUCCGCAUGCUAAGAGAAUACCCGAGGGCCACCCUGAUGCCCAGGAAGAGUGAGGGCAGCCCCCACACACGUGGAAGAGGCUGGGCAGCUAGCUACUGGGGACCUUGUGCUGAGGCUUCCAGGACAAAGCCCCAGUCUGGCUCUCCCCCAGCCUCUCAGGGGCACUGGCUGGUCACAUCCACUGAGUAUUGAUCGGUUGGACUUUAGGGAAGAGCCUCCUCCUUCCCAUUCCUUUCUGCCACCCUGGAAUGGCCACCUUAAUCGUCAUCUCCCUCUUGCGGUCGCACUAGUGUGGAAUUCUCGGGUGUCAAGG
# B6: ENSMUSG00000058297.289|Spock2|107:112 (ssRNA)
# RNA: GGGAGUUCUACAGUCCGACGAUCGCUUCGAUAUCCGCAUGCUAAGAGAGAGAGAGAGAGAGAGAGAGAAAGAGAGAGAGAAUGAGAGAGAAUGAGAGAGAGAAUACCCGAGGGCCACCCUGAUGCCCAGGAAGAGUGAGGGCAGCCCCCACACACGUGGAAGAGGCUGGGCAGCUAGCUACUGGGGACCUUGUGCUGAGGCUUCCAGGACAAAGCCCCAGUCUGGCUCUCCCCCAGCCUCUCAGGGGCACUGGCUGGUCACAUCCACUGAGUAUUGAUCGGUUGGACUUUAGGGAAGAGCCUCCUCUUGCGGUCGCACUAGUGUGGAAUUCUCGGGUGUCAAGG
# B7: ENSMUSG00000058297.296|Spock2|65:70 (ssRNA)
# RNA: GGGAGUUCUACAGUCCGACGAUCGCUUCGAUAUCCGCAUGCUAAGAGAAUGAGAGAGAGAAUACCCGAGGGCCACCCUGAUGCCCAGGAAGAGUGAGGGCAGCCCCCACACACGUGGAAGAGGCUGGGCAGCUAGCUACUGGGGACCUUGUGCUGAGGCUUCCAGGACAAAGCCCCAGUCUGGCUCUCCCCCAGCCUCUCAGGGGCACUGGCUGGUCACAUCCACUGAGUAUUGAUCGGUUGGACUUUAGGGAAGAGCCUCCUCCUUCCCAUUCCUUUCUGCCACCCUGGAAUGGCCACCUUACUCUUGCGGUCGCACUAGUGUGGAAUUCUCGGGUGUCAAGG
# B8: ENSMUSG00000058297.293|Spock2|83:88 (ssRNA)
# RNA: GGGAGUUCUACAGUCCGACGAUCGCUUCGAUAUCCGCAUGCUAAAAGAGAGAGAGAAUGAGAGAGAAUGAGAGAGAGAAUACCCGAGGGCCACCCUGAUGCCCAGGAAGAGUGAGGGCAGCCCCCACACACGUGGAAGAGGCUGGGCAGCUAGCUACUGGGGACCUUGUGCUGAGGCUUCCAGGACAAAGCCCCAGUCUGGCUCUCCCCCAGCCUCUCAGGGGCACUGGCUGGUCACAUCCACUGAGUAUUGAUCGGUUGGACUUUAGGGAAGAGCCUCCUCCUUCCCAUUCCUUUCUGCCACCUCUUGCGGUCGCACUAGUGUGGAAUUCUCGGGUGUCAAGG
# B9: ENSMUSG00000058297.290|Spock2|101:106 (ssRNA)
# RNA: GGGAGUUCUACAGUCCGACGAUCGCUUCGAUAUCCGCAUGCUAAGAGAGAGAGAGAGAGAGAAAGAGAGAGAGAAUGAGAGAGAAUGAGAGAGAGAAUACCCGAGGGCCACCCUGAUGCCCAGGAAGAGUGAGGGCAGCCCCCACACACGUGGAAGAGGCUGGGCAGCUAGCUACUGGGGACCUUGUGCUGAGGCUUCCAGGACAAAGCCCCAGUCUGGCUCUCCCCCAGCCUCUCAGGGGCACUGGCUGGUCACAUCCACUGAGUAUUGAUCGGUUGGACUUUAGGGAAGAGCCUCCUCCUUCUCUUGCGGUCGCACUAGUGUGGAAUUCUCGGGUGUCAAGG
# Target: TDP-43 (Homo sapiens, UniProt Q13148 1-414)
# Assay: RNA Bind-n-Seq with designed 260-mer pool; 25 mM Tris-HCl, 150 mM KCl, 3 mM MgCl2, BSA (printed 500 mg/mL), 20 units/mL SUPERase IN; pH not stated; 500 nM RNA pool, 1 h, 4 C; TDP-43 5, 50, 500 nM; high values mean tight binding
# Settings: protein: recombinant; tags: SBP (GST cleaved off with PreScission; pGEX-GST-SBP)
# Method in brief: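 Binding (R) is the ratio of each oligo's mapped-read-normalized abundance in the bound fraction to its abundance in the input. To obtain it, SBP-tagged recombinant TDP-43 (5, 50 or 500 nM) on streptavidin beads was incubated with 500 nM of an in vitro-transcribed 260-nt 3′ UTR oligo pool for 1 h at 4 °C in 25 mM Tris-HCl, 150 mM KCl, 3 mM MgCl2, BSA and SUPERase IN. The RNA retained after washing was released with biotin, then reverse transcribed, amplified by PCR and sequenced.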
# TDP-43, sequence (Q13148 whole entry): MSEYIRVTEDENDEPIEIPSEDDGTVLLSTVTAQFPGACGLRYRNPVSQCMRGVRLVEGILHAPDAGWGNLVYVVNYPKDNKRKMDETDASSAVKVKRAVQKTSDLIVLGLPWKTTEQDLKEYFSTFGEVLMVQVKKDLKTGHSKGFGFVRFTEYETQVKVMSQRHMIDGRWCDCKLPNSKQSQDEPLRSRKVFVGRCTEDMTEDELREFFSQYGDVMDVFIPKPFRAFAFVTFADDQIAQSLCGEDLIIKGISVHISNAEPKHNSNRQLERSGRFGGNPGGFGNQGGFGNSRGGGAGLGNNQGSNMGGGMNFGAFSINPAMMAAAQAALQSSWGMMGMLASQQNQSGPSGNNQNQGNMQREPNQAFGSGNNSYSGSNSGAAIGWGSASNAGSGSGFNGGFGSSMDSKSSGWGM
row,Binder,binding signal
1,B1,0.338 R (bound/input frequency ratio)
2,B2,7.71 R (bound/input frequency ratio)
3,B3,7.84 R (bound/input frequency ratio)
4,B4,3.59 R (bound/input frequency ratio)
5,B5,2.36 R (bound/input frequency ratio)
6,B6,7.59 R (bound/input frequency ratio)
7,B7,4.88 R (bound/input frequency ratio)
8,B8,3.42 R (bound/input frequency ratio)
9,B9,8.37 R (bound/input frequency ratio)
